Measured values as given in paper PMC12864922, “TDP-43 directly inhibits mRNA accumulation in neurites through modulation of mRNA stability”.
In all, about 9,900 sequences were measured (“r (bound/input frequency ratio)”: median about 0.7, highest 2% from about 6.5 on). Many of the other results were omitted from the sample, so the highest values are more common in it than they were.

B1: ENSMUSG00000028439.351|Fam219a (ssRNA)
RNA: GGGAGUUCUACAGUCCGACGAUCGCUUCGAUAUCCGCAUGCUACCCCCCACCGCAUCCCCACUGGGCUCUUUGACUCACCCUUCUAGAACAUGGGUGCCUCCUCUCUUUAGACUGCUGCCUUUGCCUCUGACUUCCUGUGGGAUUGAGAGCCAAGGGCCAGUGCCCUUGUGAGCGCACUAGUUCCGAAGCAGGCAAGGGCAUUAGGUGGUAUAUACAUAGCGGGUAGGGGUAGGAAGCUGGCAGCCUGCAGCUUCCAAGUCCAAGGAGAGCACACAGUUCCCUCCUUCCCUGCCUGGAAGUUGCUCUUGCGGUCGCACUAGUGUGGAAUUCUCGGGUGUCAAGG
B2: ENSMUSG00000061578.187|Ksr2 (ssRNA)
RNA: GGGAGUUCUACAGUCCGACGAUCGCUUCGAUAUCCGCAUGCUAUUGUGCACACUCAGCACCCCAUCUUCCAAGCCUUUCUUCAUCCCCCACCUUCUUUUGGGAAGGGGUGGCACAGAGUGAAUGGGAAGGAGAGCCCUGAGGUCACUGGUCCACAUGCCCAAAGCCAUGCCCCCCAGUGAUCAGACCUGACACAAGAGGCAAAGCUGUCCCUAAGCAGAGAAUUAGCAGGGUUAGCCAGACAGCAAAAUCCAUGUAAACAUACAAAACCACCCCCCCUUUUUGAGUGGCCCUAUUGGAUGUACCUCUUGCGGUCGCACUAGUGUGGAAUUCUCGGGUGUCAAGG
B3: ENSMUSG00000029028.21|Lrrc47 (ssRNA)
RNA: GGGAGUUCUACAGUCCGACGAUCGCUUCGAUAUCCGCAUGCUAUGUGCUGUAGGUGUCUGUGUGGGUGUGGGUGUGCUGUAGGUGUCUGUGUGGGUGUGGGUGUGCUAUAGGUAUCUGUGGGUGUGCUGUAGGUGUCUGUGUGGGUGUGCUGUAGGUGUCUGUGUAGGUGUGGGUGUGCUGUAGGUGUCUGUGUGGGUGUGCUAGGUGUCUGUAUAGGUGUGGGUGUGCUGUAGAUGUCUGUGUAGGUAUGGGUGUGCUGUAGAUCUUUGUAGGUGUAGGUAUGCUGUAGGUAUCUGGGUGUGCUCUUGCGGUCGCACUAGUGUGGAAUUCUCGGGUGUCAAGG
B4: ENSMUSG00000029028.28|Lrrc47 (ssRNA)
RNA: GGGAGUUCUACAGUCCGACGAUCGCUUCGAUAUCCGCAUGCUAUCUGUGUGGGUGUGGGUGUGCUAUAGGUAUCUGUGGGUGUGCUGUAGGUGUCUGUGUGGGUGUGCUGUAGGUGUCUGUGUAGGUGUGGGUGUGCUGUAGGUGUCUGUGUGGGUGUGCUAGGUGUCUGUAUAGGUGUGGGUGUGCUGUAGAUGUCUGUGUAGGUAUGGGUGUGCUGUAGAUCUUUGUAGGUGUAGGUAUGCUGUAGGUAUCUGGGUGUGGGUAUGCUGUAGAUGUCUGUGUAGGUGUGGAUAUGCUGUAGGCUCUUGCGGUCGCACUAGUGUGGAAUUCUCGGGUGUCAAGG
B5: ENSMUSG00000029028.66|Lrrc47 (ssRNA)
RNA: GGGAGUUCUACAGUCCGACGAUCGCUUCGAUAUCCGCAUGCUAAGAUGUCUGUGUAGGUGUGGAUAUGCUGUAGGUAUCUGGGUGUGCUGUAGGUGUCUGUGUGGGUGUGGGUGUGCUGUGGGUGUCUGUGUGGGUGUGCUGUAGGUGUCUGUAGGUGUGGGUAUGCUGCAGGUGUGGGUGUGCUGUAGAUCUCUAUAGGUGUGGGUGUGCUGUAGGGGUCUGUGUGGGUAUAGGUGUGGGUGUGCUGUAGAUUCUGUGUAACUGGUUCUUUGCUGUUUCUCUGGGUGUUUUAAGGUGUCUGCCUCUUGCGGUCGCACUAGUGUGGAAUUCUCGGGUGUCAAGG
B6: ENSMUSG00000029028.20|Lrrc47 (ssRNA)
RNA: GGGAGUUCUACAGUCCGACGAUCGCUUCGAUAUCCGCAUGCUAUGUGGGUGUGCUGUAGGUGUCUGUGUGGGUGUGGGUGUGCUGUAGGUGUCUGUGUGGGUGUGGGUGUGCUAUAGGUAUCUGUGGGUGUGCUGUAGGUGUCUGUGUGGGUGUGCUGUAGGUGUCUGUGUAGGUGUGGGUGUGCUGUAGGUGUCUGUGUGGGUGUGCUAGGUGUCUGUAUAGGUGUGGGUGUGCUGUAGAUGUCUGUGUAGGUAUGGGUGUGCUGUAGAUCUUUGUAGGUGUAGGUAUGCUGUAGGUAUCUGCUCUUGCGGUCGCACUAGUGUGGAAUUCUCGGGUGUCAAGG
B7: ENSMUSG00000029028.19|Lrrc47 (ssRNA)
RNA: GGGAGUUCUACAGUCCGACGAUCGCUUCGAUAUCCGCAUGCUAUGUAGGUGUGGGUGUGCUGUAGGUGUCUGUGUGGGUGUGGGUGUGCUGUAGGUGUCUGUGUGGGUGUGGGUGUGCUAUAGGUAUCUGUGGGUGUGCUGUAGGUGUCUGUGUGGGUGUGCUGUAGGUGUCUGUGUAGGUGUGGGUGUGCUGUAGGUGUCUGUGUGGGUGUGCUAGGUGUCUGUAUAGGUGUGGGUGUGCUGUAGAUGUCUGUGUAGGUAUGGGUGUGCUGUAGAUCUUUGUAGGUGUAGGUAUGCUGUAGGCUCUUGCGGUCGCACUAGUGUGGAAUUCUCGGGUGUCAAGG
B8: ENSMUSG00000029028.68|Lrrc47 (ssRNA)
RNA: GGGAGUUCUACAGUCCGACGAUCGCUUCGAUAUCCGCAUGCUAAGGUGUGGAUAUGCUGUAGGUAUCUGGGUGUGCUGUAGGUGUCUGUGUGGGUGUGGGUGUGCUGUGGGUGUCUGUGUGGGUGUGCUGUAGGUGUCUGUAGGUGUGGGUAUGCUGCAGGUGUGGGUGUGCUGUAGAUCUCUAUAGGUGUGGGUGUGCUGUAGGGGUCUGUGUGGGUAUAGGUGUGGGUGUGCUGUAGAUUCUGUGUAACUGGUUCUUUGCUGUUUCUCUGGGUGUUUUAAGGUGUCUGCUUUUGUCCAGGUCUCUUGCGGUCGCACUAGUGUGGAAUUCUCGGGUGUCAAGG
B9: ENSMUSG00000029028.38|Lrrc47 (ssRNA)
RNA: GGGAGUUCUACAGUCCGACGAUCGCUUCGAUAUCCGCAUGCUAUGUGCUGUAGGUGUCUGUGUAGGUGUGGGUGUGCUGUAGGUGUCUGUGUGGGUGUGCUAGGUGUCUGUAUAGGUGUGGGUGUGCUGUAGAUGUCUGUGUAGGUAUGGGUGUGCUGUAGAUCUUUGUAGGUGUAGGUAUGCUGUAGGUAUCUGGGUGUGGGUAUGCUGUAGAUGUCUGUGUAGGUGUGGAUAUGCUGUAGGUAUCUGGGUGUGCUGUAGGUGUCUGUGUGGGUGUGGGUGUGCUGUGGGUGUCUGUGUGGGCUCUUGCGGUCGCACUAGUGUGGAAUUCUCGGGUGUCAAGG
B10: ENSMUSG00000029028.44|Lrrc47 (ssRNA)
RNA: GGGAGUUCUACAGUCCGACGAUCGCUUCGAUAUCCGCAUGCUAUAGGUGUCUGUGUGGGUGUGCUAGGUGUCUGUAUAGGUGUGGGUGUGCUGUAGAUGUCUGUGUAGGUAUGGGUGUGCUGUAGAUCUUUGUAGGUGUAGGUAUGCUGUAGGUAUCUGGGUGUGGGUAUGCUGUAGAUGUCUGUGUAGGUGUGGAUAUGCUGUAGGUAUCUGGGUGUGCUGUAGGUGUCUGUGUGGGUGUGGGUGUGCUGUGGGUGUCUGUGUGGGUGUGCUGUAGGUGUCUGUAGGUGUGGGUAUGCUGCACUCUUGCGGUCGCACUAGUGUGGAAUUCUCGGGUGUCAAGG
B11: ENSMUSG00000029028.67|Lrrc47 (ssRNA)
RNA: GGGAGUUCUACAGUCCGACGAUCGCUUCGAUAUCCGCAUGCUACUGUGUAGGUGUGGAUAUGCUGUAGGUAUCUGGGUGUGCUGUAGGUGUCUGUGUGGGUGUGGGUGUGCUGUGGGUGUCUGUGUGGGUGUGCUGUAGGUGUCUGUAGGUGUGGGUAUGCUGCAGGUGUGGGUGUGCUGUAGAUCUCUAUAGGUGUGGGUGUGCUGUAGGGGUCUGUGUGGGUAUAGGUGUGGGUGUGCUGUAGAUUCUGUGUAACUGGUUCUUUGCUGUUUCUCUGGGUGUUUUAAGGUGUCUGCUUUUGUCUCUUGCGGUCGCACUAGUGUGGAAUUCUCGGGUGUCAAGG
B12: ENSMUSG00000029028.179|Lrrc47|115:119 (ssRNA)
RNA: GGGAGUUCUACAGUCCGACGAUCGCUUCGAUAUCCGCAUGCUAACAGAUGCUUCGUGGACUGUGCCUCACACAUGGCCCUGCAGGCUCCAUGUCAGCGUGUCCCACUAUUCAUGUCCCAUCUCUGUGCAUCCUGACUGCGCACAUCCCAUCUCCGCAACACAACGCAUCUGUACCAGCACACAGCUGCCAUCCCUCGAGCCACAGUGCCUGGUCCUAAGGACCCAGCAGCUGCACAGAGGACUUGGUGGCCCCGUGCCUUGCCAUCUGGCUGAGAAGAGAACCAGACCCUCAGCCUUCCCCCUCUCUUGCGGUCGCACUAGUGUGGAAUUCUCGGGUGUCAAGG
B13: ENSMUSG00000058297.511|Spock2 (ssRNA)
RNA: GGGAGUUCUACAGUCCGACGAUCGCUUCGAUAUCCGCAUGCUAAGGAGGCAAAGUUGGUGAGAGUCCUGGGACAUCUUACCCCCAGUGUUCCACAGGAGUCGUGACCACGUGUGAUGGGUGGGCACAGGUCUGCCUUGCUCCAGCCCCCUCCCUUGGUUUCUGUUGGUACCCAUUUGGCUUUUAUCUGCUUUCUGCUUCACCACUAAGUGCGUAGGUGGGGUCUUUUGAUAUCGGCUCCCCAAAGCCCAAGCCCACAGCCCUAGGAGAGAACCAGGGGCCCAUCUUUGACACCUGGGCCAUCACUCUUGCGGUCGCACUAGUGUGGAAUUCUCGGGUGUCAAGG

These binders were tested against TDP-43 (Homo sapiens, UniProt Q13148 1-414) (assay: RNA Bind-n-Seq with designed 260-mer pool; 25 mM Tris-HCl, 150 mM KCl, 3 mM MgCl2, BSA (printed 500 mg/mL), 20 units/mL SUPERase IN; pH not stated; 500 nM RNA pool, 1 h, 4 C; TDP-43 5, 50, 500 nM; high values mean tight binding). Settings: protein: recombinant; tags: SBP (GST cleaved off with PreScission; pGEX-GST-SBP).
Chain of TDP-43 (Q13148 whole entry): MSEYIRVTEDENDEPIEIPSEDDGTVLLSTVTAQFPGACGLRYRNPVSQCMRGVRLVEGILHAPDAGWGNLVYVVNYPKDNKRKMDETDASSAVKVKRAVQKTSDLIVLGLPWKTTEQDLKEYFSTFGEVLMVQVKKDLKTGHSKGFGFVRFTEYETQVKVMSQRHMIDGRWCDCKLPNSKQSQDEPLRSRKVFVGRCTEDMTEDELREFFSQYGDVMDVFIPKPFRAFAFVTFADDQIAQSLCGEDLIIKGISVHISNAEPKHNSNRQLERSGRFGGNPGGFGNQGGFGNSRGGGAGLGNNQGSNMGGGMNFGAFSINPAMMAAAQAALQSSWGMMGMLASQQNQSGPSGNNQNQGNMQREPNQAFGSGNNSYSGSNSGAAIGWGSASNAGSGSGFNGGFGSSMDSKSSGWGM
Procedure, shortened: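 An in vitro-transcribed pool of 260-nt 3′ UTR oligos (500 nM) was incubated for 1 h at 4 °C with recombinant SBP-tagged TDP-43 at 5, 50 or 500 nM held on streptavidin beads. The buffer contained 25 mM Tris-HCl, 150 mM KCl, 3 mM MgCl2, BSA and SUPERase IN. Biotin-eluted bound RNA was sequenced, and binding, R, is each oligo's normalized read abundance in the bound sample over that in input.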
B1 was tested, and the binding signal was 0.423 R (bound/input frequency ratio).
In the case of B2, the binding signal is reported as 0.56 R (bound/input frequency ratio).
With B3 the binding signal was 5.32 R (bound/input frequency ratio).
For B4, the binding signal was 6.68 R (bound/input frequency ratio).
With B5 the binding signal was 4.75 R (bound/input frequency ratio).
In the case of B6, the binding signal is reported as 5.01 R (bound/input frequency ratio).
B7 was tested, and the binding signal was 6.81 R (bound/input frequency ratio).
In the case of B8, the binding signal is reported as 7.46 R (bound/input frequency ratio).
In the case of B9, the binding signal is reported as 5.89 R (bound/input frequency ratio).
For B10, the binding signal was 6.44 R (bound/input frequency ratio).
With B11 the binding signal was 6.13 R (bound/input frequency ratio).
For B12, the binding signal was 0.745 R (bound/input frequency ratio).
For B13, the binding signal was 1.02 R (bound/input frequency ratio).
